The values that follow come from the supplement of paper PMC9492666.
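Note: viability read by CCK-8 kit in 96-well plates, part of a combination screen pairing lipid-metabolism-targeting compounds with erastin.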

The test has as its system MDA-MB-231. In words: relative cell viability, compound + erastin, vs DMSO (fraction of DMSO control); higher = less growth inhibition. Particulars: 72 h.
As to `CCN(CC)Cc1ccc(C(=O)N(CCc2ccccc2OC)[C@@H]2CCNC2)cc1` + CCOc1ccccc1-n1c(C(C)N2CCN(C(=O)COc3ccc(Cl)cc3)CC2)nc2ccccc2c1=O [erastin], the relative cell viability came to 0.726.

Take `C/C=C/c1cc(OC)c(OC)cc1OC` [alpha-Asarone] + CCOc1ccccc1-n1c(C(C)N2CCN(C(=O)COc3ccc(Cl)cc3)CC2)nc2ccccc2c1=O [erastin]: the relative cell viability was found to be 0.774.

For `C[N+](C)(C)CC(O)CC(=O)[O-]` (stereo not drawn) [L(-)-Carnitine] + CCOc1ccccc1-n1c(C(C)N2CCN(C(=O)COc3ccc(Cl)cc3)CC2)nc2ccccc2c1=O [erastin], the relative cell viability is 0.91.

Regarding `COc1cc(N2CCN(C)CC2)ccc1Nc1ncc2c(n1)N(C1CCC1)C(=O)N(c1c(C)cccc1C)C2` + CCOc1ccccc1-n1c(C(C)N2CCN(C(=O)COc3ccc(Cl)cc3)CC2)nc2ccccc2c1=O [erastin], the relative cell viability worked out at 0.586.

`C[C@]12CC[C@@H](O)C[C@@H]1CC[C@@H]1[C@@H]2CC[C@]2(C)C(=O)CC[C@@H]12` [Androsterone] + CCOc1ccccc1-n1c(C(C)N2CCN(C(=O)COc3ccc(Cl)cc3)CC2)nc2ccccc2c1=O [erastin]: the relative cell viability came to 0.564.

`Cc1c(C(=O)NN2CCOCC2)nn(-c2ccc(Cl)cc2Cl)c1-c1ccc(I)cc1` + CCOc1ccccc1-n1c(C(C)N2CCN(C(=O)COc3ccc(Cl)cc3)CC2)nc2ccccc2c1=O [erastin]: the relative cell viability stood at 0.325.

For `Cc1cc([N+](=O)[O-])ccc1NS(=O)(=O)c1cc(Cl)ccc1Cl` + CCOc1ccccc1-n1c(C(C)N2CCN(C(=O)COc3ccc(Cl)cc3)CC2)nc2ccccc2c1=O [erastin], the relative cell viability was found to be 0.616.

As for `CCOC(=O)C(C)(C)Oc1ccc(Cl)cc1` [Clofibrate] + CCOc1ccccc1-n1c(C(C)N2CCN(C(=O)COc3ccc(Cl)cc3)CC2)nc2ccccc2c1=O [erastin], the relative cell viability came to 0.653.

With `O=C(O)Cc1cccc(OCCCN(Cc2cccc(C(F)(F)F)c2Cl)CC(c2ccccc2)c2ccccc2)c1` + CCOc1ccccc1-n1c(C(C)N2CCN(C(=O)COc3ccc(Cl)cc3)CC2)nc2ccccc2c1=O [erastin], the relative cell viability is 0.478.

As to `Cc1cc(SCc2sc(-c3ccc(C(F)(F)F)cc3)nc2C)ccc1OCC(=O)O` + CCOc1ccccc1-n1c(C(C)N2CCN(C(=O)COc3ccc(Cl)cc3)CC2)nc2ccccc2c1=O [erastin], the relative cell viability was 0.558.

Turning to `CCCc1cc(-c2nc(-c3ccc(C)cc3)cs2)ccn1` [Fatostatin] + CCOc1ccccc1-n1c(C(C)N2CCN(C(=O)COc3ccc(Cl)cc3)CC2)nc2ccccc2c1=O [erastin], the relative cell viability came to 0.595.

Turning to `CCNC1(C(N)=O)CCN(c2ncnc3c2nc(-c2ccccc2Cl)n3-c2ccc(Cl)cc2)CC1` [Otenabant] + CCOc1ccccc1-n1c(C(C)N2CCN(C(=O)COc3ccc(Cl)cc3)CC2)nc2ccccc2c1=O [erastin], the relative cell viability worked out at 0.459.

For the molecule `CC1=C[C@]2(O)O[C@@]3(CC2=C(C)C)[C@@H](C)CC[C@@H]13` [Curcumenol] + CCOc1ccccc1-n1c(C(C)N2CCN(C(=O)COc3ccc(Cl)cc3)CC2)nc2ccccc2c1=O [erastin], the relative cell viability was 0.639.

In the case of `CCCCCCCCCCCC1=C(O)C(=O)C=C(O)C1=O` [Embelin] + CCOc1ccccc1-n1c(C(C)N2CCN(C(=O)COc3ccc(Cl)cc3)CC2)nc2ccccc2c1=O [erastin], the relative cell viability is 0.575.

For `C[C@H](CCOc1cccc(CC(=O)O)c1)N(Cc1cccc(C(F)(F)F)c1Cl)CC(c1ccccc1)c1ccccc1` [RGX-104 free Acid] + CCOc1ccccc1-n1c(C(C)N2CCN(C(=O)COc3ccc(Cl)cc3)CC2)nc2ccccc2c1=O [erastin], the relative cell viability amounted to 0.488.

On to `O=C(O)c1cc(F)c2nc(N3[C@@H]4CC[C@H]3C[C@@H](OCc3c(-c5ccccc5OC(F)(F)F)noc3C3CC3)C4)sc2c1` [Tropifexor] + CCOc1ccccc1-n1c(C(C)N2CCN(C(=O)COc3ccc(Cl)cc3)CC2)nc2ccccc2c1=O [erastin], for which the relative cell viability was 0.652.

Consider `O=C(OC(C(F)(F)F)C(F)(F)F)N1CCN(Cc2ccc(C(F)(F)F)cc2N2CCCC2)CC1` + CCOc1ccccc1-n1c(C(C)N2CCN(C(=O)COc3ccc(Cl)cc3)CC2)nc2ccccc2c1=O [erastin], for which the relative cell viability was 0.74.

Turning to `CC(C)[C@H](N=C(NS(=O)(=O)c1ccc(Cl)cc1)N1C[C@H](c2ccccc2)C(c2ccc(Cl)cc2)=N1)C(N)=O` + CCOc1ccccc1-n1c(C(C)N2CCN(C(=O)COc3ccc(Cl)cc3)CC2)nc2ccccc2c1=O [erastin], the relative cell viability is 0.429.

As to `CC(C)OC(=O)C(C(=O)OC(C)C)=C1SC=CS1` [Malotilate] + CCOc1ccccc1-n1c(C(C)N2CCN(C(=O)COc3ccc(Cl)cc3)CC2)nc2ccccc2c1=O [erastin], the relative cell viability was 0.644.
